These results are taken from the supplement of paper PMC10849652.

Targets with a hit are over-represented here; the source holds about 8,800 in all. About 0.5% of all pairs of compound and target were hits. Unmarked numbers belong to inactive results.

Sequence of UniProt Q13418 (Q13418 whole entry, looked up): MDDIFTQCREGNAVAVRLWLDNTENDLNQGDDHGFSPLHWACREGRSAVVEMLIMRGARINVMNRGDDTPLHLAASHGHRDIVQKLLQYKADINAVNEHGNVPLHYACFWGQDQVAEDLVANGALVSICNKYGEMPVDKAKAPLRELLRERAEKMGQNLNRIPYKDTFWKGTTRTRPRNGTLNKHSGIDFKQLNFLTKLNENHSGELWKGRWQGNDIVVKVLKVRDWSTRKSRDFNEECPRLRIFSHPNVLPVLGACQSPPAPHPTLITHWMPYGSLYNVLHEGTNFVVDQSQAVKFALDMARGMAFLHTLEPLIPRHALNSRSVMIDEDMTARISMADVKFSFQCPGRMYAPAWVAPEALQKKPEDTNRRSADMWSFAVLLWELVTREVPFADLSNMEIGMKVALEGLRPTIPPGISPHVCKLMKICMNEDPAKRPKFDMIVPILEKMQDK
Sequence of UniProt Q01628 (Q01628 whole entry, looked up): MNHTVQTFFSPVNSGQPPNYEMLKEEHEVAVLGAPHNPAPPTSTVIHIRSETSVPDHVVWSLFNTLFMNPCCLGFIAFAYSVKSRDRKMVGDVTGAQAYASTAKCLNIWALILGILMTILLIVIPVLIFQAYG
Sequence of UniProt O00425 (O00425 whole entry, looked up): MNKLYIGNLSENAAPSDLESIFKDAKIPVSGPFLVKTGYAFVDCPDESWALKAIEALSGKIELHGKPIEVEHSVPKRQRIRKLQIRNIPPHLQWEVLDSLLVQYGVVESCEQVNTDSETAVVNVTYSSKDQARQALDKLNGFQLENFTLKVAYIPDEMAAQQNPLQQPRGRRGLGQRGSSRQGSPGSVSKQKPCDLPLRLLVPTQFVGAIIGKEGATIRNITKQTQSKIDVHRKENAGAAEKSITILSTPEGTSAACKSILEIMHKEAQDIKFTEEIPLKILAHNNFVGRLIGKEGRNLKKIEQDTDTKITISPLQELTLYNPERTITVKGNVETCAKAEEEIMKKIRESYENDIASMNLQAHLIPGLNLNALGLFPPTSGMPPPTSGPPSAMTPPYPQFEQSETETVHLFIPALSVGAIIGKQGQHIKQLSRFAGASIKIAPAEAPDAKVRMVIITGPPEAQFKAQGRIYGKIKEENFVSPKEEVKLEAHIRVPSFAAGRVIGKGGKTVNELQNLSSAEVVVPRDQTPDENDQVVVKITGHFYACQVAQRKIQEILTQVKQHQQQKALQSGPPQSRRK
Sequence of UniProt P49840 (P49840 whole entry, looked up): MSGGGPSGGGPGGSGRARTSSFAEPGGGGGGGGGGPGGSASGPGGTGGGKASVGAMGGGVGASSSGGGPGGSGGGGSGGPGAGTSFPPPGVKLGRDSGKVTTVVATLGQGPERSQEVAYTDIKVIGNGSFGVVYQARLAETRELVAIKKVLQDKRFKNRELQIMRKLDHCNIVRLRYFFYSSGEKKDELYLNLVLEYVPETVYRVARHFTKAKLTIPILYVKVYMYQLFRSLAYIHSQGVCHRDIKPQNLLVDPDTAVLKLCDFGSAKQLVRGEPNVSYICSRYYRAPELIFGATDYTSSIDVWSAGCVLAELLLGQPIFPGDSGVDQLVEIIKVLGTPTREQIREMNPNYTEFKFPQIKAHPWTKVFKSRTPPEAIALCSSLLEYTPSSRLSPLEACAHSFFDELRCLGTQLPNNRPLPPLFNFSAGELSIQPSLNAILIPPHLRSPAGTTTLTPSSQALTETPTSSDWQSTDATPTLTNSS
Sequence of UniProt P20839 (P20839 whole entry, looked up): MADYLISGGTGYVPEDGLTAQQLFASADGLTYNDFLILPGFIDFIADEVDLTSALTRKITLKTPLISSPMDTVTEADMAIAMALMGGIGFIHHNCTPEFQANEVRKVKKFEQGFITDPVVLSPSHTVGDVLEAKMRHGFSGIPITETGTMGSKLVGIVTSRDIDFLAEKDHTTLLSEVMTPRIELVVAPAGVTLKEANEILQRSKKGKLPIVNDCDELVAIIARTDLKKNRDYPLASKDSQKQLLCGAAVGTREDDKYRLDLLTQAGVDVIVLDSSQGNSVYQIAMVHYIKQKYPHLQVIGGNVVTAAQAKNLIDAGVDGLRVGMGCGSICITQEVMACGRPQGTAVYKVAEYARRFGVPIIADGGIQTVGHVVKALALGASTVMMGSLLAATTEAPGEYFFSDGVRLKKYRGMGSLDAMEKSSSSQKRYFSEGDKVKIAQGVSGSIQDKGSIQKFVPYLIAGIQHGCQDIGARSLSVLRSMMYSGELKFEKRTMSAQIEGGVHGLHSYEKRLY
Sequence of UniProt P09429 (P09429 whole entry, looked up): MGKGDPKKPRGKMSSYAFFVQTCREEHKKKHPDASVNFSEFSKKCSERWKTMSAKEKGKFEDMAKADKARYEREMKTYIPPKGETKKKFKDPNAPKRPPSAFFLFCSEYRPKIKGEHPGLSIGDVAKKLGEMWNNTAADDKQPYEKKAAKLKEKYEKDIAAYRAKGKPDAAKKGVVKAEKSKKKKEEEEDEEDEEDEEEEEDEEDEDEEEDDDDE
Sequence of UniProt P04792 (P04792 whole entry, looked up): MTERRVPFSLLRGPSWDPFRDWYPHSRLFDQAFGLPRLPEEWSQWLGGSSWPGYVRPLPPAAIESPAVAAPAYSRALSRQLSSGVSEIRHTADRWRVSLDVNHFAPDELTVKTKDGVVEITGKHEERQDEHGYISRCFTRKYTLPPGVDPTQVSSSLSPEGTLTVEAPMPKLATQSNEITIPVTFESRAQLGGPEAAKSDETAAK
Sequence of UniProt Q03013 (Q03013 whole entry, looked up): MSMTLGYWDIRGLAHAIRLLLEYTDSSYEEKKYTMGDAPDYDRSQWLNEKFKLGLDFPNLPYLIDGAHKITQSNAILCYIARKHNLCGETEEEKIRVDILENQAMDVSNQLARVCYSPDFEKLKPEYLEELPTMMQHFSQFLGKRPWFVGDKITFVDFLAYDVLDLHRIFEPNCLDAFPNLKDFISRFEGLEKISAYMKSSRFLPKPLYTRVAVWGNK
Sequence of UniProt P13598 (P13598 whole entry, looked up): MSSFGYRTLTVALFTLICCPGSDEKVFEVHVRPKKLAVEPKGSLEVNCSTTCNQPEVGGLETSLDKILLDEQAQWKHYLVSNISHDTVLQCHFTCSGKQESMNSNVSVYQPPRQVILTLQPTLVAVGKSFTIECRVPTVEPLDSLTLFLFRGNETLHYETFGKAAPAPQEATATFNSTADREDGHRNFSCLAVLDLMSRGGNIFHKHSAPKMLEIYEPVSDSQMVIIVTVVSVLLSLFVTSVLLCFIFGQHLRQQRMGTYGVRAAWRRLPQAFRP
Sequence of UniProt Q07666 (Q07666 whole entry, looked up): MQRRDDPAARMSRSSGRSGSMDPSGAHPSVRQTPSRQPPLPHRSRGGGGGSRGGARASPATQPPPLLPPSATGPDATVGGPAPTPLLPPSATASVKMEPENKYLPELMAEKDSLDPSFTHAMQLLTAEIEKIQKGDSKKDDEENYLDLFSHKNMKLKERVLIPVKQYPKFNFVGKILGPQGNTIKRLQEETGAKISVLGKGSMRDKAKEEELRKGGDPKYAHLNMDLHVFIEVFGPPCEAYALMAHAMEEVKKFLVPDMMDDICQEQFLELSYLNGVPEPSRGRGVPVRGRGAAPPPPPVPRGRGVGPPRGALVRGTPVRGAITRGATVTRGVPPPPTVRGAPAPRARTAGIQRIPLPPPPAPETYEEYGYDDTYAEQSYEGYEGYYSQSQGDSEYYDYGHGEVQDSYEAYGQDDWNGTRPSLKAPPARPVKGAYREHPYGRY
Sequence of UniProt Q9NVX0 (Q9NVX0 whole entry, looked up): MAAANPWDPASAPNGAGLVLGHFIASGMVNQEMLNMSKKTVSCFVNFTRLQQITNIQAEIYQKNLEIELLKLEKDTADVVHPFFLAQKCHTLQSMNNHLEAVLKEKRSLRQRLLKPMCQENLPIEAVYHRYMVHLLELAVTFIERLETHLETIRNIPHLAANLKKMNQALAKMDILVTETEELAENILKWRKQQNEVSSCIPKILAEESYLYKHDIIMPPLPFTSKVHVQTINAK
Sequence of UniProt Q8IY47 (Q8IY47 whole entry, looked up): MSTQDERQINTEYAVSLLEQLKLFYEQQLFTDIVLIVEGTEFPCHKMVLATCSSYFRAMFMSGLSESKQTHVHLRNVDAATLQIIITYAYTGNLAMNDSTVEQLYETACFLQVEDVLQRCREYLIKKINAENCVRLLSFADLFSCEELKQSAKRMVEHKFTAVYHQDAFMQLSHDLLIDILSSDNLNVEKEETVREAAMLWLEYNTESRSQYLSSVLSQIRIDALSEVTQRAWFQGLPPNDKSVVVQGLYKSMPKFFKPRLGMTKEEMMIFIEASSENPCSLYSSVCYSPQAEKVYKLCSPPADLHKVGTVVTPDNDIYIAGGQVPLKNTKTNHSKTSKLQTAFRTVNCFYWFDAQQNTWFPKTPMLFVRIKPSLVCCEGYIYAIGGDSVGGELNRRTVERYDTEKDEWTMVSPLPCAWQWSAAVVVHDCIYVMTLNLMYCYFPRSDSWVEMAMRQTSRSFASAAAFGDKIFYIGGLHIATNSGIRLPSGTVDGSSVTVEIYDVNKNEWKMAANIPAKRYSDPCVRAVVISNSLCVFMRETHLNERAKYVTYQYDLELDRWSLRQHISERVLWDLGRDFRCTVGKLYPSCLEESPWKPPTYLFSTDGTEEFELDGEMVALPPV
Sequence of UniProt Q58FG1 (Q58FG1 whole entry, looked up): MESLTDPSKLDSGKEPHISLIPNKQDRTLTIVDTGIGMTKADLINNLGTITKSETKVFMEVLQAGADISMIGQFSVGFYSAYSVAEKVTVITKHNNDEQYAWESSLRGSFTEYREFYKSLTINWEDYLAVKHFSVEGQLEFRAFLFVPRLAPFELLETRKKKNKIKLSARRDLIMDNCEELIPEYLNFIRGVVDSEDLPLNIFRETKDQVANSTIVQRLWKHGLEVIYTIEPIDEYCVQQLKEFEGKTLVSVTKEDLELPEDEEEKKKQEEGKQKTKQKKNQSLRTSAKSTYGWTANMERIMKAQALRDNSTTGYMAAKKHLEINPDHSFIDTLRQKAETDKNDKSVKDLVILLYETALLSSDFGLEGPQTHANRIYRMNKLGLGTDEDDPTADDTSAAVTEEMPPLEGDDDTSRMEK

Compound in one test: C1=CC=C(C=C1)[C@H](COC2=CC3=C(C=C2)NC(=O)N3)NC(=O)C4=CC=CN(C4=O)CC5=CC(=C(C=C5)F)F
As to the kind of experiment: log2 fold change, soluble protein after heating vs DMSO (PISA); higher = thermal stabilisation; K562 lysate, 10 uM; active = over 0.2 and 3.5 SD of the protein, either way, in both replicates (recomputed). The gist of the method: (§1)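 Thermal stability, expressed as log-two fold change relative to solvent controls, is given from duplicates. Crude K562 extract in PBS pH 7.4 with 1 mM MgCl2, at 1 mg/mL protein, was treated with 10 μM compound for 30 min and heated in aliquots for 3 min across 48°C-58°C. After pooling, adjustment to 0.5% NP-40 at 4°C and centrifugation at 21,000xg for 90 min, supernatant protein was measured by TMTpro 16plex LC-MS/MS with channel sums equalised.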
As to GSTZ1 (UniProt G3V4T6), the log2 fold change is 0.035.
Still for that read-out and setting: in the case of GSK3A (UniProt P49840) it was -0.041; in that of HADHB (UniProt P55084), 0.053.
On the same count and under the same terms, the value for HNRNPD isoform 3 (UniProt Q14103) was -0.087; that for GSTM4 (UniProt Q03013) was -0.04; that for HNRNPAB isoform 3 (UniProt Q99729) was -0.015.
Same read-out and setting: in the case of HMGB1 (UniProt P09429) it was 0.053.
Take GTPBP2 (UniProt Q9BX10): the log2 fold change was 0.019.
The same measure, in the same setting: in the case of HNRNPL, A0A3B3ITJ4 it was -0.063; in that of HK2 (UniProt P52789), -0.021.
On the same count and under the same terms, in the case of HNRNPH2 (UniProt P55795) it was 0.036; in that of IMPDH1 isoform 6 (UniProt P20839), -0.008.
The same measure, in the same setting: in the case of KBTBD2 (UniProt Q8IY47) it was 0.016.
As for ILK (UniProt Q13418), the log2 fold change is -0.009.
Same read-out and setting: in the case of HMGN5 (UniProt Q5JSK9) it was -0.067; in that of HDLBP, A0A024R4E5, -0.024.
Same read-out and setting: in the case of HNRNPM (UniProt M0QZM1) it was -0.093; in that of KEAP1 (UniProt Q14145), 0.029; in that of GMDS (UniProt O60547), -0.003.
On to IMPDH2 (UniProt P12268), for which the log2 fold change was 0.
On the same count and under the same terms, the value for GTF2A1 (UniProt P52655) was 0.025; that for KHDRBS1 (UniProt Q07666) was -0.04.
Same read-out and setting: in the case of HAUS2 (UniProt Q9NVX0) it was -0.186.
The same measure, in the same setting: in the case of INTS1 (UniProt Q8N201) it was -0.017; in that of HEATR6 (UniProt Q6AI08), -0.039.
For the target HSPB1 (UniProt P04792), the log2 fold change is -0.091.
Same read-out and setting: the value for HLTF (UniProt Q14527) was -0.053; that for IGF2BP3 (UniProt O00425) was -0.02; that for ICAM2 (UniProt P13598) was 0.03.
The same measure, in the same setting: the value for HSP90AA4P (UniProt Q58FG1) was 0.012.
Still for that read-out and setting: the value for IMMT (UniProt Q16891) was -0.089.
Consider IMMT (UniProt C9J406), for which the log2 fold change is -0.055.
Same read-out and setting: the value for ITPKA (UniProt P23677) was -0.022; that for IFITM3 (UniProt Q01628) was -0.011; that for HSPA8 (UniProt E9PK54) was 0.065.

Compound in the next test: CC1=C(SC2=C1C(=N[C@H](C3=NN=C(N32)C)CC(=O)N)C4=CC=C(C=C4)Cl)C
The test is described as above. The method, boiled down:
as §1
Regarding GSTZ1 (UniProt G3V4T6), the log2 fold change was 0.002.
For GSK3A (UniProt P49840), the log2 fold change was 0.03.
On the same count and under the same terms, in the case of HADHB (UniProt P55084) it was 0.021; in that of HNRNPD isoform 3 (UniProt Q14103), -0.145; in that of GSTM4 (UniProt Q03013), -0.053.
Still for that read-out and setting: the value for HNRNPAB isoform 3 (UniProt Q99729) was 0.023.
Same read-out and setting: the value for HMGB1 (UniProt P09429) was -0.048.
For GTPBP2 (UniProt Q9BX10), the log2 fold change is 0.021.
As for HNRNPL, A0A3B3ITJ4, the log2 fold change was -0.011.
As to HK2 (UniProt P52789), the log2 fold change is -0.016.
The same measure, in the same setting: the value for HNRNPH2 (UniProt P55795) was -0.007; that for IMPDH1 isoform 6 (UniProt P20839) was 0.025; that for KBTBD2 (UniProt Q8IY47) was -0.005.
On the same count and under the same terms, in the case of ILK (UniProt Q13418) it was -0.019; in that of HMGN5 (UniProt Q5JSK9), 0.015; in that of HDLBP, A0A024R4E5, -0.013.
The same measure, in the same setting: the value for HNRNPM (UniProt M0QZM1) was -0.092; that for KEAP1 (UniProt Q14145) was 0.016; that for GMDS (UniProt O60547) was -0.014.
With IMPDH2 (UniProt P12268), the log2 fold change was -0.014.
Same read-out and setting: in the case of GTF2A1 (UniProt P52655) it was -0.033; in that of KHDRBS1 (UniProt Q07666), 0.027.
Regarding HAUS2 (UniProt Q9NVX0), the log2 fold change was 0.148.
The same measure, in the same setting: in the case of INTS1 (UniProt Q8N201) it was 0.065; in that of HEATR6 (UniProt Q6AI08), -0.086.
For HSPB1 (UniProt P04792), the log2 fold change was 0.002.
Still for that read-out and setting: the value for HLTF (UniProt Q14527) was -0.006; that for IGF2BP3 (UniProt O00425) was 0.005.
With ICAM2 (UniProt P13598), the log2 fold change is -0.025.
On the same count and under the same terms, in the case of HSP90AA4P (UniProt Q58FG1) it was 0.1.
Still for that read-out and setting: the value for IMMT (UniProt Q16891) was 0.016.
Still for that read-out and setting: in the case of IMMT (UniProt C9J406) it was 0.041.
With ITPKA (UniProt P23677), the log2 fold change was 0.006.
Still for that read-out and setting: in the case of IFITM3 (UniProt Q01628) it was -0.078; in that of HSPA8 (UniProt E9PK54), -0.031.
